AmpC no deterg: AmpC beta-lactamase inhibition without detergent. P00811. AmpC nitrocefin hydrolysis, absorbance 480 nm, 0.0001% Triton. Potency, µM (series often up to 57.1 µM), hits mostly inhibitors. 330,000 tested, 0.52% active. AID 485341; further: nearly all actives have a fitted effect of over 20% in size
Target sequence (P00811 whole entry, looked up): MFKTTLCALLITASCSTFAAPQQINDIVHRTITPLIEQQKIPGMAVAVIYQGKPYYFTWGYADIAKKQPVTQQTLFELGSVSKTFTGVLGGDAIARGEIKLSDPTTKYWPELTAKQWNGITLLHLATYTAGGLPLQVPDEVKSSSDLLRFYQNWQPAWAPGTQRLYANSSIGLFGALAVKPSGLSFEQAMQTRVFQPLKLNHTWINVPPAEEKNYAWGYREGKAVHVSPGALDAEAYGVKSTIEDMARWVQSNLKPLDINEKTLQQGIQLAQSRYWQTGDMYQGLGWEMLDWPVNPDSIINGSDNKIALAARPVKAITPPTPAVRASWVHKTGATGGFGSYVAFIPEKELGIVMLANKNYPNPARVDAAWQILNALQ
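20 mM phosphate pH 7.0 + 0.01% (detergent screen) or 0.0001% Triton X-100; 5.3 nM AmpC reagent; cpd preinc 15 min RT; nitrocefin (800 uM stock) to start; A480 q20 s × 4 min; Activity was normalised to no-enzyme and no-compound control wells.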
AmpC detergent: blocks E. coli AmpC beta-lactamase in detergent assay; 370,000 tested, 0.041% active; AID 485294; AmpC hydrolysis of nitrocefin, absorbance 480 nm, 0.01% Triton; Potency, µM (doses to about 114 µM), hits mostly inhibitors; P00811; further: nearly all actives have a fitted effect of over 25% in size
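20 mM phosphate pH 7.0 + 0.01% (detergent screen) or 0.0001% Triton X-100; 5.3 nM AmpC reagent; cpd preinc 15 min RT; nitrocefin (800 uM stock) to start; A480 q20 s × 4 min; Activity was normalised to no-enzyme and no-compound control wells.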
VACV Venus inh: inhibitors of vaccinia virus (Venus reporter); Vaccinia virus Venus reporter expression, fluorescence; Potency, µM (top dose mostly 36.5 µM), hits mostly inhibitors; 330,000 tested, 0.46% active; AID 720580; calls by dose curve; tested in A549 cells; further: nearly all actives have a fitted effect of over 30% in size
VACV mCherry inh: inhibitors of vaccinia virus infection (mCherry reporter signal). Vaccinia virus mCherry reporter infection, fluorescence. Potency, µM (doses to about 36.5 µM), actives largely listed as inhibitors. 310,000 tested, 0.63% active. AID 720579; calls by dose curve; tested in A549 cells; further: nearly all actives have a fitted effect of over 35% in size
Of the large screens only hits and unclear results are named; the others gave an inactive call; ! = not confirmed by another sample. Shown are actives, neighbours in structure and some others; about 1.1% of the full set was active somewhere. Unless noted, the call rests on the fitted dose curve; in most records, active means well fitted curve in the direction sought with a large enough effect; inconclusive means small, poorly fitted or top-dose-only effect, or another doubt; inactive means no such curve, though single readings can be large; an effect the other way counts as inactive or inconclusive.

CCCNc1nc(N)nc(-c2cc(Cl)ccc2OC)n1	none (no result: VACV mCherry inh)
COC(=O)C1CCN(Cc2ccc3c(c2)CN(C(=O)c2ccnn2C)CCO3)CC1	none (no result: AmpC no deterg, AmpC detergent)
CCS(=O)(=O)n1nc(-c2ccc(C)cc2)nc1N	none
O=S(=O)(c1cnc2ccccc2c1)N1CCN(c2nc(-c3cccs3)nc3ccccc23)CC1	none (no result: AmpC no deterg, AmpC detergent)
CCOC(=O)/C(=N/Nc1ccccc1)N1CCCc2ccccc21	AmpC no deterg 25.1µM
C(=Nc1ccc(/C=C/c2ccnc3ccccc23)cc1)c1ccc2c(c1)OCO2	none (no result: AmpC no deterg, AmpC detergent)
COC(=O)c1cc2c([nH]c1=O)CC(c1ccccc1)CC2=O (stereo not drawn)	none (no result: AmpC no deterg, AmpC detergent)
CC(C)(C)c1csc(NC(=O)CCS(=O)(=O)c2ccc(F)cc2)n1	VACV Venus inh 7.94µM, VACV mCherry inh 7.08µM (no result: AmpC no deterg, AmpC detergent)
COc1ccccc1-c1ccnc(-n2ncc(C(=O)N3CCN(C4CCCC4)CC3)c2-c2ccco2)n1	none (no result: AmpC no deterg, AmpC detergent)
COc1ccc(/C=C/C(=O)N2CCc3c(cnc(C)c3CNC(=O)c3ccsc3)C2)cc1OC	none (no result: AmpC no deterg, AmpC detergent)
CCOc1ccccc1-c1cc(C(=O)N/N=C/c2ccc(O)c(OC)c2)c2ccccc2n1	VACV mCherry inh 13µM
Cn1c2ccccc2c2cc(/C=N/NC(=O)c3cc(O)cc(O)c3)ccc21	AmpC no deterg 15.8µM
CNC(=O)[C@@H]1C[C@H](Sc2nc3ccccc3[nH]2)CN1Cc1cccc(C(F)(F)F)c1	none (no result: AmpC no deterg, AmpC detergent)
COc1ccc2c(c1)CC/C(=C\Nc1ccc3c(c1)OCO3)C2=O	AmpC no deterg 10µM
CCn1nc(-c2ccccc2)nc2c(=O)n(C)c(=O)nc1-2	VACV Venus inh 2.24µM, VACV mCherry inh 2.51µM
[O-][n+]1onc2c1CCc1c-2nn(-c2ccccc2Cl)[n+]1[O-]	VACV Venus inh 1.26µM, VACV mCherry inh 1µM
Cc1cc(Cc2ccc(N)c(C)c2)ccc1N	VACV mCherry inh inconclusive
Cc1cccc(NC(=O)/C(C#N)=C/c2cn(CC(=O)NCc3ccco3)c3ccccc23)c1	AmpC no deterg 14µM
COc1cc(OC)c2c(-c3ccccc3)cc(=O)oc2c1C(CCN1CCCCC1)c1ccc(N(C)C)cc1 (stereo not drawn)	VACV Venus inh inconclusive, VACV mCherry inh inconclusive
COc1ccc(OC)c(-c2cc(Cl)c3c(c2)CC(CNC(=O)/C=C/c2ccccn2)O3)c1 (stereo not drawn)	none (no result: AmpC no deterg, AmpC detergent)
O=C(CCN1CCN(Cc2ccccc2)CC1)NNC(=O)Cc1ccc(Cl)c(Cl)c1	AmpC detergent inconclusive, VACV Venus inh inconclusive, VACV mCherry inh 28.2µM
Cc1ccc(-c2nc(C#N)c(NCc3cccc4c3OCO4)o2)cc1	AmpC no deterg 0.316µM
Nc1ccc(/C=C/c2nc3ccccc3s2)cc1	none (no result: AmpC no deterg, AmpC detergent)
O=c1cc(N2CCN(c3ccccc3)CC2)[nH]c(=O)n1Cc1ccc(F)cc1	AmpC detergent inconclusive
Cc1cc(-c2cc(F)cc3c2OC(CNC(=O)[C@@H]2CCC(=O)N2)C3)ccc1F (stereo partly drawn)	none (no result: AmpC no deterg, AmpC detergent)
O=C1CC(N2CC=C(c3ccccc3)CC2)C(=O)N1c1ccc(F)cc1 (stereo not drawn)	AmpC no deterg 45µM, AmpC detergent inconclusive
O=C1CCNc2cc3ccccc3cc21	VACV Venus inh inconclusive, VACV mCherry inh 22.4µM
O=C(CCCCCNc1nc(=S)[nH]c2ccccc12)NCCc1ccc(Cl)cc1	AmpC no deterg 20µM
COc1ccc(O)c(CN2CCCN(c3nc(C)c4cc(C)c(C)cc4n3)CC2)c1	none (no result: AmpC no deterg, AmpC detergent)
NC(=O)c1ccc(NC(=O)COC(=O)c2c3c(nc4ccccc24)/C(=C\c2cccs2)CCC3)cc1	AmpC no deterg 3.16µM (no result: VACV Venus inh, VACV mCherry inh)
CCOC(=O)C1=C(c2ccccc2)N=c2s/c(=C\c3cc(OC)c(OC)c(OC)c3)c(=O)n2C1c1cccs1 (stereo not drawn)	none
CCOC(=O)C1=C(c2ccccc2)N=c2s/c(=C\c3ccco3)c(=O)n2C1c1cccs1 (stereo not drawn)	AmpC no deterg 13µM
CNC(=O)[C@@H]1C[C@H](NC2CCCCCCC2)CN1Cc1cccc(OC)c1OC	none (no result: AmpC no deterg, AmpC detergent)
O=[N+]([O-])c1ccc(SNc2ccccc2)c([N+](=O)[O-])c1	none (no result: AmpC no deterg, AmpC detergent)
Cc1ccccc1COn1nnc2ccc(S(=O)(=O)N3CCOCC3)cc21	AmpC detergent inconclusive, VACV Venus inh 7.9µM, VACV mCherry inh 4.5µM
Cc1cc(C)nc(S[C@@H]2C[C@@H](C(=O)N3CCCN(C)CC3)N(Cc3cc(F)ccc3F)C2)n1	none (no result: AmpC no deterg, AmpC detergent)
CCCCNc1nc(N)nc(-c2cc(Cl)ccc2O)n1	VACV Venus inh 20µM, VACV mCherry inh inconclusive
COc1cc2c(NC3CCN(C)CC3)nc(N3CCCN(C)CC3)nc2cc1OCCCC(C)C	VACV Venus inh 12.6µM, VACV mCherry inh inconclusive (no result: AmpC no deterg, AmpC detergent)
CC1CCN(C2=NC(=O)/C(=C/c3ccccc3F)S2)CC1	none
Cc1nc(C)c(C(=O)NCc2nc(-c3cccc(NC(=O)c4ccccn4)c3)oc2C)s1	VACV mCherry inh inconclusive (no result: AmpC no deterg, AmpC detergent)
O=C(/C=C/c1ccc([N+](=O)[O-])s1)N1CCCCC1	AmpC detergent inconclusive, VACV Venus inh 14µM, VACV mCherry inh inconclusive
CC1(C)C(C=C(Cl)Cl)C1C(=O)Nc1ccc([N+](=O)[O-])cc1 (stereo not drawn)	AmpC detergent inconclusive, VACV Venus inh 18µM, VACV mCherry inh inconclusive
CCN1CCN(Cc2nc3c(c(=O)n(C)c(=O)n3C)n2Cc2cccc3ccccc23)CC1	AmpC no deterg 0.16µM
N#Cc1nc(-c2ccc(F)cc2)oc1NCc1cccc2c1OCO2	none
NC(=O)c1nsc(C(=O)N(c2cccc(F)c2)C(C(=O)NC2CCCC2)c2ccc(O)cc2)c1N (stereo not drawn)	none
Cc1nc2ccc(NC(=O)c3cccs3)cc2c(=O)n1Cc1ccc(Cl)cc1	VACV Venus inh inconclusive, VACV mCherry inh 11µM
Cc1ccc(-c2[nH]ncc2/C=N/n2c(COc3ccccc3C)nc3ccccc3c2=O)cc1	AmpC no deterg 8.9µM, VACV Venus inh 11µM, VACV mCherry inh inconclusive
O=C(Nc1ccc(OC(F)(F)F)cc1)Nc1cccc([N+](=O)[O-])c1	VACV Venus inh 10µM, VACV mCherry inh 10µM
CN(C)c1ccc(/C=C2\C=Cc3ccccc32)cc1N	none (no result: AmpC no deterg, AmpC detergent)
CC(C)Oc1ccc(C(=O)NCC2Cc3cc(Cl)cc(-c4ncccn4)c3O2)cc1 (stereo not drawn)	none (no result: AmpC no deterg, AmpC detergent)
CCC1CN2CCc3cc(OC)c(OC)cc3C2CC1CC1NCCc2c1[nH]c1ccc(O)cc21 (stereo not drawn)	VACV Venus inh 5.6µM, VACV mCherry inh inconclusive (no result: AmpC no deterg, AmpC detergent)
CNc1ccc2oc(C[C@H]3O[C@@]4(CC[C@H]3C)O[C@H]([C@H](C)C(=O)c3ccc[nH]3)[C@H](C)C[C@H]4C)nc2c1C(=O)O	VACV Venus inh 2.51µM, VACV mCherry inh 3.55µM
O=C(CCS(=O)(=O)c1ccccc1)Nc1nc(-c2cccs2)cs1	VACV Venus inh 3.98µM, VACV mCherry inh inconclusive
Cc1ccccc1CN1[C@H](C)[C@H](c2ccccc2)OCCS1(=O)=O	none (no result: AmpC no deterg, AmpC detergent)
